Screening data from PubChem.
KCNQ2 inh – blocks the rat KCNQ2 potassium channel | O88943 | CHO-K1 KCNQ2, FluxOR thallium flux, 20 min; active compounds read low | B-score at 10 µM | 1.1% of 310,000 active | AID 2156;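 active means fluorescence ratio B-score at most minus 3 library SDs, with starting brightness B-score within 2 library SDs, cut at about -5.5 in these data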
Target sequence (O88943 whole entry, looked up): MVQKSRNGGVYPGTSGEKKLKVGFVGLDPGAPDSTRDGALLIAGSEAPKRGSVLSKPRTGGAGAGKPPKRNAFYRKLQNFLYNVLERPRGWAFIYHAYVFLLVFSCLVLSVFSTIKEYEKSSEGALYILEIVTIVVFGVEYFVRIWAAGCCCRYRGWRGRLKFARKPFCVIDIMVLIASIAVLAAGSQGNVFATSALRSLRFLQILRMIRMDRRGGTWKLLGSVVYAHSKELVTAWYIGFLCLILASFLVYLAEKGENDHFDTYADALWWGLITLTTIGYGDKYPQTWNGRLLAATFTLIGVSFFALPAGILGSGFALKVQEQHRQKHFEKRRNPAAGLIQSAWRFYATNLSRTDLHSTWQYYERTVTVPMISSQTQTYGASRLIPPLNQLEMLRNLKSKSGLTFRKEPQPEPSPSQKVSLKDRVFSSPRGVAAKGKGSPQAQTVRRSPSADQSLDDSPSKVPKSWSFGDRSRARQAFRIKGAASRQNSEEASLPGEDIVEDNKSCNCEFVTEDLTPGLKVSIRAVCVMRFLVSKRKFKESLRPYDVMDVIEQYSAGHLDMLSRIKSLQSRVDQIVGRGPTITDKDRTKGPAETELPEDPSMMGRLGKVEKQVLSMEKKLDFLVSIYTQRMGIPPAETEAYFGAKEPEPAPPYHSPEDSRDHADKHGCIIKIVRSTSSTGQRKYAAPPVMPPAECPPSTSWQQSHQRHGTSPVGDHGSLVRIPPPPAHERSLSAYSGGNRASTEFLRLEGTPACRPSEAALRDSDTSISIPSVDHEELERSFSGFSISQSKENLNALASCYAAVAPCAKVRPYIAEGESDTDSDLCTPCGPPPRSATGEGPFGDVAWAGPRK
KCNQ2 pot – enhances the rat KCNQ2 potassium channel. O88943. CHO-K1 KCNQ2, FluxOR thallium flux fluorescence; active compounds read high. B-score at 10 µM. 0.54% of 310,000 active. AID 2239;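 active means fluorescence ratio B-score at least 3 SD of library B-scores, with initial fluorescence B-score within 3 of them, cut at about 5.3 in these data; same plate scores as AID 2156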;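 further: B-score of peak minus minimum over baseline fluorescence ratio after K+ and Tl+ stimulus; positive B-score means potentiation of KCNQ2 with more thallium influx and brighter signal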
KCNQ2 block conf – confirmation of rat KCNQ2 potassium channel inhibitors. shares compounds with KCNQ2 inh. KCNQ2-expressing cells, thallium flux, inhibition; active compounds read low. 57% of 1,000 active. activity change, negative = inhibition, % at 10 µM
KCNQ1 spec – KCNQ2 inhibitor that also affects human KCNQ1 channel | 15% of 1,000 active | shares compounds with KCNQ2 inh | activity change, negative = inhibition, % at 10 µM | KCNQ1-expressing cells, FluxOR thallium flux fluorescence; active compounds read low;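 active means activity change at least 3 SD of negative controls below their mean in both duplicate wells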;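 further: CHO cells stably transfected with KCNQ1 and depolarized by potassium stimulus; peak minus minimum fluorescence over baseline after thallium addition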
CHO parental ctr – KCNQ2 inhibitor counter-screen hit in parental CHO cells; shares compounds with KCNQ2 inh; thallium flux counter-screen; active compounds read low; activity change, % at 10 µM; 14% of 1,000 active; AID 493029
KCNQ2 inh confirm – blocks rat KCNQ2 current in automated patch clamp; shares compounds with KCNQ2 inh; KCNQ2-expressing cells; calls only at 10 µM; 49% of 550 active; AID 588531
Each line names hits and unclear results; the compound was inactive in the other large screens (follow-up assays come after a bar, where shown). Rows were chosen to be rich in hits. Some 1.6% of all compounds tested hit in one or more screens of this group. Unless noted, how the calls were made is not given here.

CSCCC(NC(=O)c1ccccc1Br)C(=O)N1CCCCCCC1 (centres undefined)	KCNQ2 inh -9.6 | KCNQ2 block conf -29% | KCNQ1 spec inactive | CHO parental ctr inactive | KCNQ2 inh confirm active
COc1ccccc1CNC(=O)c1cccnc1	none
O=S(=O)(c1ccccc1)c1nc(NCc2cccnc2)sc1Cl	none
CCCOc1ccccc1NC(=O)Nc1ccccc1Cl	none (no result: KCNQ2 pot)
C#Cc1ccc([C@@H]2C=C(C(=O)N3CCN(Cc4ccc5c(c4)OCO5)CC3)O[C@H](OCCCCO)C2)cc1	none (no result: KCNQ2 pot)
CCC(C)Sc1ccc(-c2nc3ccc(C)cn3c2NCc2ccccc2)cc1OC (centres undefined)	none (no result: KCNQ2 pot)
CC(Sc1nnc2ccccn12)C(=O)NCc1ccc2c(c1)OCO2 (centres undefined)	none (no result: KCNQ2 pot)
O=c1c2[nH]c3ccccc3c2ncn1CCC1=CCCCC1	none (no result: KCNQ2 pot)
N#C/C(=C\c1cccnc1)C(=O)Nc1cccc2ccccc12	KCNQ2 inh -6.7 | KCNQ2 block conf inactive | KCNQ1 spec inactive | CHO parental ctr inactive
COc1ccc(CNC(=O)C(c2cccs2)N(Cc2ccco2)C(=O)Cc2cccs2)cc1 (centres undefined)	KCNQ2 inh -14 | KCNQ2 block conf -29% | KCNQ1 spec inactive | CHO parental ctr inactive | KCNQ2 inh confirm active
CCN(c1ccccc1)S(=O)(=O)c1ccc(Cl)c(C(=O)N(CC2CCCO2)C2CCS(=O)(=O)C2)c1 (centres undefined)	none
O=C(NC(=S)Nc1cccc(Cl)c1N1CCCCC1)c1cccs1	none
Cn1cnnc1SC(C(=O)Nc1cccc(C(F)(F)F)c1)c1ccccc1 (centres undefined)	none
Cc1nc2scc(-c3ccccc3)c2c(=O)n1N	none
Cc1ccc(O)c(C(=O)c2cnc3c(c2)COc2ccc(C)cc2-3)c1	KCNQ2 inh -6.8 | KCNQ2 block conf inactive | KCNQ1 spec inactive | CHO parental ctr inactive
COc1ccccc1Nc1nc(N)nc(CN2CCN(Cc3ccccc3)CC2)n1	KCNQ2 inh -9.95 | KCNQ2 block conf -18.5% | KCNQ1 spec inactive | CHO parental ctr inactive | KCNQ2 inh confirm inactive
CC(Oc1ccc(Cl)cc1Cl)C(=O)N/N=C1\CCCc2ccccc21 (centres undefined)	KCNQ2 inh -6.7 | KCNQ2 block conf -32% | KCNQ1 spec inactive | CHO parental ctr inactive | KCNQ2 inh confirm active
C=CC[n+]1c(/C=C2\C=Cc3cc(C)ccc3N2CC)ccc2ccccc21	KCNQ2 inh -9.78 | KCNQ2 block conf inactive | KCNQ1 spec inactive | CHO parental ctr inactive
O=c1c2ccccc2nc(COc2ccccc2)n1/N=C/c1ccco1	KCNQ2 inh -10.2 | KCNQ2 block conf inactive | KCNQ1 spec inactive | CHO parental ctr inactive
O=C(COc1ccc(Cl)cc1)NC1=NN(c2ccccc2)C(=O)C1	none (no result: KCNQ2 pot)
Cn1cc(CCC(=O)N2CCCC(N3CCN(c4ccccc4F)CC3)C2)cn1 (centres undefined)	none
COCCNC(C(=O)Nc1cc(Cl)cc(Cl)c1)c1ccccc1 (centres undefined)	KCNQ2 inh -8.1 | KCNQ2 block conf -30% | KCNQ1 spec inactive | CHO parental ctr inactive | KCNQ2 inh confirm active
CN1/C(=C\C(=S)NC(=O)c2cccc(Br)c2)C(C)(C)c2ccccc21	KCNQ2 inh -7.8 | KCNQ2 block conf -22% | KCNQ1 spec inactive | CHO parental ctr inactive | KCNQ2 inh confirm active
COc1cc(CN2CCNC(=O)C2CC(=O)NC2CCC2)cc(OC)c1 (centres undefined)	none (no result: KCNQ2 pot)
COc1cccc(NC(=O)COC(=O)Cc2ccc(Cl)cc2)c1	none
CN(C)S(=O)(=O)c1ccc(N2CCCC2)c(C(=O)NNC(=O)COc2ccc(Cl)cc2)c1	KCNQ2 inh -7 | KCNQ2 block conf inactive | KCNQ1 spec inactive | CHO parental ctr inactive
Cc1coc2c(C)c3oc(=O)c(CCC(=O)N(C)CC(=O)O)c(C)c3cc12	none (no result: KCNQ2 pot)
CCC1C(=NO)C(CC)C(c2ccccc2)NC1c1ccccc1 (centres undefined)	KCNQ2 inh -9.4 | KCNQ2 block conf -39% | KCNQ1 spec inactive | CHO parental ctr inactive | KCNQ2 inh confirm inactive
Cc1ccc(NC(=O)c2ccc3c(c2)N(CC(=O)NC(C)C)C(=O)C(C)(C)O3)cc1	none
O=C(CN1C(=O)NC2(CCCCCCC2)C1=O)NC1CCCc2ccccc21 (centres undefined)	KCNQ2 inh -7.5 | KCNQ2 block conf -19% | KCNQ1 spec inactive | CHO parental ctr inactive | KCNQ2 inh confirm active
Cc1cccc(Oc2cc(NC(=O)c3ccccc3)cc([N+](=O)[O-])c2)c1	KCNQ2 inh -7.3 | KCNQ2 block conf inactive | KCNQ1 spec inactive | CHO parental ctr inactive
Cc1ccc(CN(CC(=O)NCCc2ccccc2)C(=O)c2csnn2)cc1	none (no result: KCNQ2 pot)
CCOC(CCn1c(SCc2cccc([N+](=O)[O-])c2)nc2ccccc2c1=O)OCC	KCNQ2 inh -7.3 | KCNQ2 block conf inactive | KCNQ1 spec inactive | CHO parental ctr inactive
CN(C(=O)/C=C/c1ccc2c(c1)OCO2)c1ccccc1	KCNQ2 inh -6.6 | KCNQ2 block conf -23% | KCNQ1 spec inactive | CHO parental ctr inactive | KCNQ2 inh confirm inactive
NC(=O)C1CCN(CC(=O)N2N=CCC2c2ccccc2)CC1 (centres undefined)	none (no result: KCNQ2 pot)
Cc1ccc(NS(=O)(=O)c2c(C)noc2C)cc1	none
O=C(COc1ccccc1)Nc1cc(NC(=O)COc2ccccc2)cc(C(=O)O)c1	none (no result: KCNQ2 pot)
CCN1C(=O)C(F)(CC)C(=O)c2ccccc21 (centres undefined)	none (no result: KCNQ2 pot)
COc1ccc(NC(=O)c2c3c(nc4ccccc24)CCC3)cc1	none (no result: KCNQ2 pot)
COc1cc(-c2cc(C(=O)Nc3ccc(N4CCOCC4)cc3)c3ccccc3n2)cc(OC)c1OC	none (no result: KCNQ2 pot)
Cc1nc2c(-c3ccc(F)cc3)c(C)nn2c(C)c1CCC(=O)N1CCN(c2ccccc2)CC1	none (no result: KCNQ2 pot)
CCOC(=O)C1=C(CCc2ccccc2)NC(=O)NC1c1ccc(C#N)cc1 (centres undefined)	none (no result: KCNQ2 pot)
COc1cc(C(=O)N2CCN(S(=O)(=O)c3cccc(F)c3)CC2)ccc1OCC(=O)N1CCOCC1	none
COc1ccc(NC(=O)CN(C)C(=O)c2ccccc2CCc2ccccc2)cc1	none (no result: KCNQ2 pot)
Cc1nc(NC(=O)CSc2nnc(C3CC3)n2C)sc1C	none (no result: KCNQ2 pot)
CCOc1cc(NC(=S)NCC2CCCO2)c(OCC)cc1NC(=O)c1ccccc1C (centres undefined)	none
c1ccc(N2CCN(c3ccccc3)C2c2cccs2)cc1	KCNQ2 inh -7 | KCNQ2 block conf inactive | KCNQ1 spec inactive | CHO parental ctr inactive
O=C(c1ccccc1Br)N1CCc2c([nH]c3ccccc23)C1	none (no result: KCNQ2 pot)
Cc1ccccc1-n1c(C)nnc1SCC(=O)NC1CCCc2ccccc21 (centres undefined)	KCNQ2 inh -7.7 | KCNQ2 block conf inactive | KCNQ1 spec inactive | CHO parental ctr inactive
C=CCn1c(SCc2c(C)noc2C)nc2sc3c(c2c1=O)CCCC3	none (no result: KCNQ2 pot)
O=C(/C=C/c1ccccc1Cl)c1cccnc1	KCNQ2 inh -8 | KCNQ2 block conf -36% | KCNQ1 spec -32% | CHO parental ctr -32% | KCNQ2 inh confirm inactive
COc1ccccc1NC(=O)C(=O)NCC(c1ccco1)N1CCc2ccccc21 (centres undefined)	KCNQ2 inh -7.2 | KCNQ2 block conf inactive | KCNQ1 spec inactive | CHO parental ctr inactive
COc1ccc(Cl)cc1NC(=S)NCCc1ccc(S(N)(=O)=O)cc1	none (no result: KCNQ2 pot)
Cc1ccc(N2CCN(C(=O)c3cc(COc4c(C)cccc4C)on3)CC2)c(C)c1	none (no result: KCNQ2 pot)
